Laboratory results published in PubChem BioAssay AID1347074 (Center for Chemical Genomics, University of Michigan, 2019).
In all, about 47,000 compounds went through this assay and about 2,800 (6%) were called active. This is one part of a sample in which actives are shown more often than they occur. A number with no mark means an inactive call. Cut-off read from the data, not from the text of the source: active = z-score above about 3 (passing the limit was not always enough); inactive = the rest.

These molecules were tested against Endoribonuclease Dicer (Homo sapiens) (UniProt Q9UPY3) (assay: Dicer cleavage of pre-miR-21 blockers – biochemical, cat-ELCCA, chemiluminescence, primary screen (AID 1347074;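 note: plate controls were vehicle for no effect and no enzyme for full effect; higher signal means more uncleaved substrate so more Dicer inhibition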)). Conditions: cat-ELCCA pre-miR-21 Dicer processing, at 25 µM, stronger effect = higher value.
Chain of Endoribonuclease Dicer (Homo sapiens) (Q9UPY3 whole entry, looked up): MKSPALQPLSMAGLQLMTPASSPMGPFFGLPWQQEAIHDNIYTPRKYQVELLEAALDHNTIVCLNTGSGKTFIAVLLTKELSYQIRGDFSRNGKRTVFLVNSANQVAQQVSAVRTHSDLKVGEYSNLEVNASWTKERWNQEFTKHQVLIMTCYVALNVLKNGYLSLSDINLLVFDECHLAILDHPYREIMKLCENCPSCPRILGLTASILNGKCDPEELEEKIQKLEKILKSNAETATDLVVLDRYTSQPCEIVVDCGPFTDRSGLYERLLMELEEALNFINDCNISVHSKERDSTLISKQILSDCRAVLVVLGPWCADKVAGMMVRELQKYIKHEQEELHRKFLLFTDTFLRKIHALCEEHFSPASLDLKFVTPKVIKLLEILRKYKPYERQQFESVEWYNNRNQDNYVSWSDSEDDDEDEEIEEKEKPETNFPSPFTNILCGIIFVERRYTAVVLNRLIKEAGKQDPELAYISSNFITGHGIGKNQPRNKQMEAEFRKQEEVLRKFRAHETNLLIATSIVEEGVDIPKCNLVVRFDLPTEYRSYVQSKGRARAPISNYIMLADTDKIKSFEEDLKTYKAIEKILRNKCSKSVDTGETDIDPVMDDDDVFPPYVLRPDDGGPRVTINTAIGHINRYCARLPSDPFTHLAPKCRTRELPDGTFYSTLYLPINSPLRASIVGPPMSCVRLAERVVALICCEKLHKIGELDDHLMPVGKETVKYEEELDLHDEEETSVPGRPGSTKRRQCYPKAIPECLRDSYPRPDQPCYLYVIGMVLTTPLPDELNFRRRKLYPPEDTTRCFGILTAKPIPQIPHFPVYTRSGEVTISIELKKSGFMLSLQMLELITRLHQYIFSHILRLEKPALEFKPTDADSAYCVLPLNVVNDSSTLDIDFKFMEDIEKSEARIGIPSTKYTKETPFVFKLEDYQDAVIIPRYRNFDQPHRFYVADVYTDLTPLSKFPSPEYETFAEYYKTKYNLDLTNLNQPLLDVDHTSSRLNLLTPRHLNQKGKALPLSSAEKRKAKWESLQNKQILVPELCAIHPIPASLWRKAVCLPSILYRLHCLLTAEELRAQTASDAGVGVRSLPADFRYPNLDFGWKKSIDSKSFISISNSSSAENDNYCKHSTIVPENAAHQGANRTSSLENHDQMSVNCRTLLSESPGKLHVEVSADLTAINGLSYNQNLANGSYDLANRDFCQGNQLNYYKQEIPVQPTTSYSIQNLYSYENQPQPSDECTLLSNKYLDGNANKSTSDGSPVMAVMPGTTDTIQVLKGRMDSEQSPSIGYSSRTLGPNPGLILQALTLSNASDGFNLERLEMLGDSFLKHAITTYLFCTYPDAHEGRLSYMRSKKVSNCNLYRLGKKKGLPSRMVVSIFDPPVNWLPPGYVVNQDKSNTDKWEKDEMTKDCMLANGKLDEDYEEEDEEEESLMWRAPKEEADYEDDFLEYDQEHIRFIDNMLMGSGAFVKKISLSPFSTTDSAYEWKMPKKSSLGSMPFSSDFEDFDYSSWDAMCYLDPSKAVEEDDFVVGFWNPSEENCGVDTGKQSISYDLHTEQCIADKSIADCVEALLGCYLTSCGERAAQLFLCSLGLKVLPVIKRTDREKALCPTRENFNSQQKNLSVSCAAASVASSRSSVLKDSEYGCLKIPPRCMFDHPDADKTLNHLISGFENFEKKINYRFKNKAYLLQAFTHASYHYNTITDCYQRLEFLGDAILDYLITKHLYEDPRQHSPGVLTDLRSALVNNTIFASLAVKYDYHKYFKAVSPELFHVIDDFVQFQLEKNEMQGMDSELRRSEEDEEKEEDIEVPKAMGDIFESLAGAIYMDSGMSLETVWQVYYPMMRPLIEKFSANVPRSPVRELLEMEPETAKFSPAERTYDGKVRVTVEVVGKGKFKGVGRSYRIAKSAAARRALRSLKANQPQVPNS

Question: `CCOc1c(Br)cc(CNCCc2c[nH]c3ccccc23)cc1OC` was tested. Which z-score did it give?
Answer: 6.45 (active)

Question: Which z-score does the source give for `CN(C)C(=O)Oc1nnc(SCCS(=O)(=O)c2ccc(F)cc2)n1C1CC1` here?
Answer: -1.56

Question: With `CC[N+]1(C)CCCC(OC(=O)C(O)(c2ccccc2)c2ccccc2)C1` (stereo not given) as the molecule, how does the z-score read?
Answer: -0.07

Question: For `Cc1cccc(-c2nc(C)cc(OC(=O)N(C)C)n2)c1`, which z-score is on record?
Answer: -0.47

Question: How did the z-score turn out when `Fc1ccccc1CN1CCN(Cc2ccc3c(c2)OCO3)CC1` was run?
Answer: -0.5
